We go through 14 compounds from PubChem BioAssay.

Assay [1] is described as follows: binders of probe aFSTL3 on microarray, primary screen, stem cell growth factor project, biochemical, small-molecule microarray, fluorescence 635/667 (AID 1064).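 Further: measures binding of the biotinylated anti-FSTL3 antibody to printed compounds.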 The settings on record: higher = more signal.
Assay [2] in a line: binders from COS7 lysate, DM2A8 probe, primary screen, torsin A project, cell lysate, small-molecule microarray, fluorescence 635/667 (AID 1065). The settings on record: higher = more signal, COS7 lysate expressing mutant human TOR1A.
Assay [3] in a line: binders of probe aFGF2 on microarray, primary screen, stem cell growth factor project, biochemical, small-molecule microarray, fluorescence 635/667 (AID 1067).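 Further: measures binding of biotinylated aFGF2 protein to printed compounds on slides; z-score merges feature fluorescence and signal-to-noise across triplicate slides.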 The conditions noted are these: higher = more signal.
Assay [4] in a line: binders of probe aFGF10 on microarray, primary screen, stem cell growth factor project, biochemical, small-molecule microarray, fluorescence 635/667 (AID 1071).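 Further: score merges 667 nm spot intensity and signal to noise from triplicate slides.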 The settings on record: higher = more signal.
Assay [5] addresses Neurogenic locus notch homolog protein 2 (Homo sapiens) (UniProt Q04721). Briefly: Notch2 binders on small-molecule microarrays, primary screen, biochemical, small-molecule microarray, 635 nm fluorescence, stem cell growth factors (AID 1073). The settings on record: Notch2 binding, higher = more signal.
Assay [6] has as its target Pro-neuregulin-1, membrane-bound isoform (Homo sapiens) (UniProt Q02297). Briefly: NRG1 binders on small-molecule microarrays, primary screen, psychiatric disease protein project, biochemical, small-molecule microarray, fluorescence 635/667 (AID 1075).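 Further: score combines 667 nm spot fluorescence with signal to noise.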 The conditions noted are these: NRG1 binding, 635 nm fluorescence, higher = more signal.
Assay [7] concerns Neuregulin-1 EGF-like domain. Briefly: binders of neuregulin-1 EGF-like domain, primary screen, biochemical, small-molecule microarray, 635 nm fluorescence (AID 1081).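 Further: binding of the protein to compounds printed on small-molecule microarray slides.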 The settings on record: small-molecule microarray binding, higher = more signal.
The nature of assay [8]: FRG1 promoter luciferase signal modulators, primary screen, FRG1 inhibition for FSHD, cell-based, C2C12 myotubes, firefly/Renilla luciferase, luminescence (AID 1084). The settings on record: higher = more signal, called active from +8 up or from −8 down.
A short description of assay [9]: binders of probe aFST on microarray, primary screen, stem cell growth factor project, biochemical, small-molecule microarray, fluorescence 635/667 (AID 1086).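 Further: score merges 667 nm fluorescence with signal-to-noise of each printed compound spot.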 The settings on record: higher = more signal.
Assay [10] can be described thus: binders of probe aHhip on microarray, primary screen, stem cell growth factor project, biochemical, small-molecule microarray, fluorescence 635/667 (AID 1087).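 Further: score merges spot fluorescence at 667nm with spot signal to noise ratio.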 The conditions noted are these: higher = more signal.

Molecules are shown by their SMILES. The source made the active and inactive calls.

Chain of Pro-neuregulin-1, membrane-bound isoform (Homo sapiens) (Q02297 whole entry, looked up, the tested form may be a part, canonical isoform): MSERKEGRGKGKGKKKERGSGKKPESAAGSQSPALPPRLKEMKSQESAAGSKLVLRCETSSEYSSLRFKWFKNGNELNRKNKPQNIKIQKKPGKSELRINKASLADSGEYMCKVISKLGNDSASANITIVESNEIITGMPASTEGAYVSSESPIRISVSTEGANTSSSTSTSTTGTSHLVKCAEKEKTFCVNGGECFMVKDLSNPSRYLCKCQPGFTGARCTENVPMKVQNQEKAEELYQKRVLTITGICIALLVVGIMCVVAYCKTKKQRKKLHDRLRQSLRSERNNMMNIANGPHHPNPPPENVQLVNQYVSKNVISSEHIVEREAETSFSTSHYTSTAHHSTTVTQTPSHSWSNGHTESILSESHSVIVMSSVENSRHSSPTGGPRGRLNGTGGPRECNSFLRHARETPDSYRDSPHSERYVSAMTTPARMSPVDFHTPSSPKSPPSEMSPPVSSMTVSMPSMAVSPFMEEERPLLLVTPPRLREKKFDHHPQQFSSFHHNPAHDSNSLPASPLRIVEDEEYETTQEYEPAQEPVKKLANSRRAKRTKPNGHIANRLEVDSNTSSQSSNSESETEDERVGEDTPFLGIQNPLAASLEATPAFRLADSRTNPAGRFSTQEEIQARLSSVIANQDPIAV
Chain of Neurogenic locus notch homolog protein 2 (Homo sapiens) (Q04721 whole entry, looked up, canonical isoform): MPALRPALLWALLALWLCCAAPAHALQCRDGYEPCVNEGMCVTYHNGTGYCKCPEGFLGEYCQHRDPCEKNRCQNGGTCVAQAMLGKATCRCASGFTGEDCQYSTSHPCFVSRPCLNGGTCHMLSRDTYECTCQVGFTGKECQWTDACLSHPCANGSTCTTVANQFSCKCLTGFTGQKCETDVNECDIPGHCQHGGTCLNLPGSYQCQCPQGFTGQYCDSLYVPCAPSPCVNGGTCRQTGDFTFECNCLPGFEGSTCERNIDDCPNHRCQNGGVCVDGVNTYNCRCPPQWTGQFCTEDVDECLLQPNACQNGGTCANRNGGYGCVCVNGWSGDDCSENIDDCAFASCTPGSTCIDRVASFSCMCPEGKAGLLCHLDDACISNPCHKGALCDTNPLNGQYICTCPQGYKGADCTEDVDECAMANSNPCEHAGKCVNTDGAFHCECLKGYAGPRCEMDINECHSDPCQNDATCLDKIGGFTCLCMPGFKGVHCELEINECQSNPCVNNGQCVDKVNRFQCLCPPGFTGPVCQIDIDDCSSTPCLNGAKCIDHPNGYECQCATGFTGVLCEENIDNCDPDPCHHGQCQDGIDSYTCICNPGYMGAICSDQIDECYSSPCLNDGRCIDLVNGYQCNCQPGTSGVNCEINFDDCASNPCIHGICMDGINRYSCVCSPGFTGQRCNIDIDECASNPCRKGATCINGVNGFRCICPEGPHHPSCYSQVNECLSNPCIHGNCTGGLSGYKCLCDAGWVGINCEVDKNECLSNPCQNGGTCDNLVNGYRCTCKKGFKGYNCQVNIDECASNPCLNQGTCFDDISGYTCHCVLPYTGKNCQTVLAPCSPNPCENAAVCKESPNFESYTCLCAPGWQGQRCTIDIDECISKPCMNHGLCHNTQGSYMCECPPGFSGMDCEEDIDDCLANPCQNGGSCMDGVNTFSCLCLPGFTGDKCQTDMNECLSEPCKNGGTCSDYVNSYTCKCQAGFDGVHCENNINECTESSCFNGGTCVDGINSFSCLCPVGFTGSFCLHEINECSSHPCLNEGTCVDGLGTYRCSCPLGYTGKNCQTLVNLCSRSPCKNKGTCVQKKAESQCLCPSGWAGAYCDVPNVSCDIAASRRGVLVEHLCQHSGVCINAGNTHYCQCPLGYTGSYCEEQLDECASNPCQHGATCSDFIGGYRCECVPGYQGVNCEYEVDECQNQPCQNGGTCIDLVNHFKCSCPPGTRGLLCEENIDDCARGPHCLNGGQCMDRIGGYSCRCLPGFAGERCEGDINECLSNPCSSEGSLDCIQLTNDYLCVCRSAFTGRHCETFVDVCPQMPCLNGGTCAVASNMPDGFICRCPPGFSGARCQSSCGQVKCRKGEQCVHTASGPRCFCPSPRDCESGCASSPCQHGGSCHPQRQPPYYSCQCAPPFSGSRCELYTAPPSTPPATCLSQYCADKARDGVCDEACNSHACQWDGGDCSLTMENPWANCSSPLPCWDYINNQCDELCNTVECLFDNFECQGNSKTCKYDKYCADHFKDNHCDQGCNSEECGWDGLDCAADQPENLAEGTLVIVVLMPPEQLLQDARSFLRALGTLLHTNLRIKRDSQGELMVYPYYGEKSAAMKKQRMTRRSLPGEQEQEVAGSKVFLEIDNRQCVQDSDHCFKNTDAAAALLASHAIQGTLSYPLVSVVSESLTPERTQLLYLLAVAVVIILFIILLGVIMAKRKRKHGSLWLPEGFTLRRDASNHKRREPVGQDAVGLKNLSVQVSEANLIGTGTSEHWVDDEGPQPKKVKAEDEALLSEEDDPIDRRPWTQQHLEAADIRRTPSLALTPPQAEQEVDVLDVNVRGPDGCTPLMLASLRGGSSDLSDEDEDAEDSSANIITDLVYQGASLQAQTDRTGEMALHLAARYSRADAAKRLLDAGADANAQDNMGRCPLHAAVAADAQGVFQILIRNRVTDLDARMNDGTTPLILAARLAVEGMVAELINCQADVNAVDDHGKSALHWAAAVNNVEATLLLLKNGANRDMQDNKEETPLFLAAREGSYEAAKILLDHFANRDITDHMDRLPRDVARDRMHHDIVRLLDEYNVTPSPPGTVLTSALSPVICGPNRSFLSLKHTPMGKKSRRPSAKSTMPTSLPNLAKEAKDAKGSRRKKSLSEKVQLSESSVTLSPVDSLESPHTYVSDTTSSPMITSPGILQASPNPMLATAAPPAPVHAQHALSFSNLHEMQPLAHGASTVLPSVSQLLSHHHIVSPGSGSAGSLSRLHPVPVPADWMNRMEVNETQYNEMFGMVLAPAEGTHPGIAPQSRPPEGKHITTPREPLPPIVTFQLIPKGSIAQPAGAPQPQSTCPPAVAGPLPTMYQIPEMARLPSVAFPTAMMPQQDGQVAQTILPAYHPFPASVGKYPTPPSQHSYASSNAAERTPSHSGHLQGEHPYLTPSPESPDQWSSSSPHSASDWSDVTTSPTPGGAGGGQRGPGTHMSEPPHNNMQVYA

For `O=C(O)[C@H](Cc1ccccc1)n1cc(-c2ccccn2)nn1`, the composite z-score in assay [1] was -0.158; in assay [2], -0.258; in [3] it was -0.149; in [4] it was 0.306; in [5], 0.377; in assay [6], 0.286. Moreover, the composite z-score was 1.07 in assay [7], 0.321 in assay [9] and -0.0672 in assay [10]. Moreover, the z-score in assay [8] was 1.24 (inactive).
Take `O=C(CS)NCCCCCCNC(=O)[C@@H]1C[C@@H]2C(=O)N3CCC[C@H]3C(=O)N2[C@@H]1c1cccc(OCCO)c1`: the composite z-score in assay [1] was found to be 0.145; in [2] it was 0.804; in [3], 0.109; in assay [4], 0.256; in [5], 0.407; in [6] it was 1.28. Also, the values for the composite z-score in [7], in assay [9] and in assay [10] were 0.911, -0.022 and -0.0645, respectively. Also, the z-score in assay [8] was 1.05 (inactive).
For the compound `COc1ccc(C(O)C2C=CC3C(=O)N(Cc4ccccc4)C(=O)C3N2n2cnnc2)c2ccccc12` (stereo not given), the composite z-score is 0.487 in assay [1]; 1.07 in [2]; -0.0876 in assay [3]; -0.522 in assay [4]; -0.782 in assay [5]; 1.81 in assay [6]. Moreover, the results for the composite z-score in assay [7], in assay [9] and in [10] were 1.32, 0.623 and -0.162, respectively. The z-score in assay [8] is 0.422 (inactive).
On to `NC(=O)NCC#Cc1ccc2c(c1)[C@]1(C(=O)N2)[C@H](C(=O)Nc2nc3ccccc3s2)[C@H]2C(=O)O[C@H](c3ccccc3)[C@H](c3ccccc3)N2[C@@H]1c1ccc(O)cc1`, for which the composite z-score in [1] is 0.187; in assay [2], 0.544; in assay [3], -0.0415; in assay [4], 0.604; in assay [5], 0.455; in assay [6], 0.339. In addition, the results for the composite z-score in assay [7], in [9] and in [10] were -0.15, 0.623 and 0.142, respectively. In addition, the z-score in assay [8] is 1.46 (inactive).
Take `CC(C)CN1C(=O)[C@@]2(Cc3ccccc31)c1ccccc1C(=O)N(Cc1ccccc1C(F)(F)F)[C@H]2c1ccc(CO)cc1`: the composite z-score in assay [1] is 0.0106; in [2], -0.0077; in assay [3] it was -0.167; in assay [4], 0.2; in assay [5], -0.202; in [6] it was -0.84. For the same compound, the composite z-score in assay [7] is -1.12; in [9], 0.0594; in [10], -0.374. Besides, the z-score in assay [8] is -1.04 (inactive).
In the case of `COc1cc(CO)cc(I)c1O[C@H]1C=C(C(=O)NCCO)C[C@@H](N(Cc2ccc(F)cc2)C(=O)C2CCCO2)[C@@H]1O` (stereo not given in full), the composite z-score was -0.625 in assay [1]; 0.114 in assay [2]; -0.057 in assay [3]; 0.122 in [4]; 0.159 in assay [5]; -0.0002 in assay [6]. Besides, the composite z-score in assay [7] was found to be 0.547; in [9] it was 0.0494; in assay [10] it was 0.142. In addition, in assay [8], the z-score was -0.851 (inactive).
Regarding `COCCCNC(=O)[C@@]1(Sc2ccc(C)cc2)CC(=O)N(C2Cc3ccccc3C2)[C@@H]1c1ccc(CO)cc1I`, the composite z-score in [1] is 0.926; in assay [2], -0.247; in assay [3] it was -0.156; in assay [4] it was -0.379; in assay [5], -1.02; in assay [6], 1.12. Also, the composite z-score is -0.447 in assay [7], -0.926 in [9] and -0.294 in [10]. The z-score in assay [8] is -0.703 (inactive).
With `CC(C)NC(=O)[C@@]1(C)c2ccccc2C(=O)N(C(C)C)[C@H]1c1ccc(CO)cc1`, the composite z-score is -0.0225 in assay [1]; -0.953 in assay [2]; -0.153 in [3]; -0.564 in assay [4]; -0.792 in assay [5]; 0.493 in assay [6]. For the same compound, the composite z-score is -0.643 in assay [7], -0.242 in [9] and -0.252 in assay [10]. The z-score in assay [8] is -0.639 (inactive).
On to `CC(C)(C)OC(=O)CC[C@]1(C(=O)O)N=C(c2ccc(OCCCO)cc2)O[C@H]1c1ccccc1`, for which the composite z-score in assay [1] was -0.161; in assay [2], -0.0254; in assay [3] it was -0.0345; in assay [4], 0.19; in assay [5] it was 0.831; in assay [6], 0.467. For the same compound, the results for the composite z-score in assay [7], in [9] and in assay [10] were 1.11, 0.292 and 1.28, respectively. Further, the z-score in assay [8] is 1.9 (inactive).
In the case of `COc1ccc(C(O)C2C=CC3C(=O)N(c4ccccc4)C(=O)C3N2Nc2ccccc2)cc1OCc1ccccc1` (stereo not given), the composite z-score worked out at 0.12 in assay [1]; 0.748 in [2]; 0.206 in [3]; 1.1 in assay [4]; 1.51 in assay [5]; 1.48 in [6]. The composite z-score in [7] stood at 1.15; in assay [9], 1.64; in assay [10], 0.0515. The z-score in assay [8] was 0.0678 (inactive).
With `[N-]=[N+]=Nc1ccccc1C[C@]1(C(=O)NCc2ccccc2)N=C(c2ccc(OCCCO)cc2)O[C@H]1c1ccccc1`, the composite z-score was determined as 0.0843 in assay [1]; 0.984 in assay [2]; 0.0898 in assay [3]; 0.584 in assay [4]; 1.61 in assay [5]; 1.86 in [6]. Also, the composite z-score was 1.2 in assay [7], 1.22 in [9] and 0.0515 in assay [10]. Besides, the z-score in [8] is -2.1 (inactive).
Regarding `C=CC[C@@]1(C(=O)O)N=C(c2ccc(OCCCO)cc2)O[C@@H]1c1ccccc1`, the composite z-score in [1] came out at 0.522; in assay [2] it was 3.13; in assay [3] it was 0.206; in assay [4], 0.553; in assay [5] it was 0.63; in [6], 2.08. For the same compound, the results for the composite z-score in assay [7], in assay [9] and in [10] were 1.34, -0.55 and 0.212, respectively. Besides, the z-score in assay [8] is 0.19 (inactive).
`C[n+]1ccc(CCCO)cc1`: the composite z-score is 1.03 in [1]; 1.06 in assay [2]; -0.044 in assay [3]; 0.0582 in [4]; -1.21 in [5]; -0.161 in assay [6]. The composite z-score is 1.45 in [7], -0.311 in assay [9] and 0.837 in assay [10]. In assay [8], the z-score was 1.12 (inactive).
With `CC(C)CCC[C@@H](C)[C@H]1CC[C@@]2(C)C3=C(CC[C@]12C)[C@@]1(C)CC[C@H](OC(=O)c2ccc(Br)cc2)C(C)(C)C1CC3` (stereo not given in full), the composite z-score in [1] was -0.571; in assay [2], 0.193; in [3], -0.128; in assay [4], 0.541; in assay [5] it was 0.5; in assay [6], 0.0933. In addition, the results for the composite z-score in assay [7], in assay [9] and in assay [10] were 0.439, 0.0941 and -0.126, respectively. Moreover, the z-score in assay [8] is -0.879 (inactive).
